Source: PubChem BioAssay AID686978 (National Center for Advancing Translational Sciences (NCATS), 2013)
Several values for one entry are separate records, joined by “and”; a condition that tells them apart may be missing. Equal values may be shown once. Screen size: about 420,000 compounds; about 64,000 (15%) were called active. About 27% were inconclusive and are not listed. These entries were drawn from the full list. Unmarked numbers belong to inactive results. Calls follow the shape of the dose curve; as a rule, active = well fitted inhibition curve with a large enough effect; inconclusive = small, poorly fitted or top-dose-only effect; inactive = flat fitted curve, though single readings scatter.

test: qHTS for Inhibitors of human tyrosyl-DNA phosphodiesterase 1 (TDP1): qHTS in cells in absence of CPT; conditions: DT40 Tdp1-/- hTDP1 cells, no CPT, ATP luminescence, 48 h; activity change, negative = growth inhibition: at 46.2 µM (top of the series); also: nearly all actives have a fitted effect of over 55% in size
Summary of the method: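 Luminescent ATP content (CellTiter-Glo) served as the growth readout. Knockout chicken DT40 cells expressing human TDP1 were exposed to compounds without camptothecin for a minimum 48 hr at 37 °C.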
% is scaled to controls: 0 for no effect and ±100 for the full control effect; potency is read from the fitted curve at half-maximal effect.

Row | SMILES | Potency | activity change, negative = growth inhibition [%]
1 | NNC(=O)c1cccc(COCC(F)(F)C(F)F)c1 |  | 0.0307
2 | O=C1CN(C(=O)COC(=O)/C=C/c2ccc(F)cc2)c2ccccc2N1 |  | -5.94
3 | Nc1nc(NC(=O)/C=C/c2ccccc2)nn1-c1ccccc1 |  | -3.08
4 | COc1ccc(NS(=O)(=O)c2ccc(NC(C)=O)cc2)cc1OC | 6.51 µM (active) | 
5 | COc1ccc(/C(N)=N/OC(=O)Cc2ccccc2)cc1 |  | -2.57
6 | CCOC(=O)c1cc(NC(=O)c2cccnc2)cc(C(=O)OCC)c1 |  | -5.59
7 | COc1ccc(Cn2c(=O)cc(C)[nH]c2=S)cc1 |  | 12
8 | CCN(Cc1ccncc1)C(=O)[C@@H](CO)c1ccccc1 |  | 2.72
9 | CCOC(=O)C(Sc1ncc(C#N)c(N)n1)C(C)C (stereo not drawn) |  | -16.3
10 | O=C(O)c1ccc2c(c1)N(Cc1ccc(F)cc1)C(=O)c1ccccc1S2=O (stereo not drawn) | 14.6 µM (active) | 
11 | OCC(O)CN(c1ccccc1)c1ccccc1 (stereo not drawn) |  | -27.7
12 | CC(NC(=O)C(=O)N/N=C/c1ccc(Cl)cc1)c1ccccc1 (stereo not drawn) |  | -10.3
13 | COc1ccc(NC(=O)C2(C)Cc3c(-c4ccc(C(N)=O)cc4)ccnc3O2)cc1 (stereo not drawn) |  | -13.6
14 | CC(C)(O)C#Cc1ncc(C(F)(F)F)cc1Cl |  | -6.92
15 | O=c1c(CCc2ccccc2)nc2cnc(N3CCNCC3)nc2n1Cc1cccs1 |  | -1.32
16 | O=C(Cc1nn[nH]n1)NCCC1=CCCCC1 |  | -18.9
17 | Cc1nc(NC(CC(C)C)C(=O)O)c2nc(C)oc2n1 (stereo not drawn) |  | 6.87
18 | CCCCN(C=O)c1c(CC)nc2c(OCCC3CCCCC3)cccn12 | 9.2 µM (active) | 
19 | O=C1CN(C(=O)c2ccccc2F)C(c2ccc(F)cc2)c2cc(F)ccc2N1 (stereo not drawn) |  | -11.5
20 | CCNC(=S)N1CCN(CCN=CC2=C(O)CC(C)(C)CC2=O)CC1 |  | 0.937
21 | COc1ccc(C2CC(=O)c3c(O)cc(OC4OC(COC5OC(C)C(O)C(O)C5O)C(O)C(O)C4O)cc3O2)cc1O (stereo not drawn) |  | 0.352
22 | Cc1ccc(/C=N/NC(=O)CNC(=O)COc2ccccc2)o1 |  | -24.7
23 | CC(=O)Oc1ccc2c(c1)C(=O)c1ccccc1C2=O |  | -18.9
24 | CC(O)CN(Cc1ccc(Cl)cc1)CC(C)O (stereo not drawn) |  | -4.59
25 | CCOC(=O)N1CCC(Nc2c(NCCCN3CCN(CC)CC3)c(=O)c2=O)CC1 |  | -10.5
26 | Cc1ccc(C(=O)Nc2nc3ccc(Cl)cc3s2)o1 |  | -29.3

Row | SMILES | Potency | activity change, negative = growth inhibition [%]
27 | CCOc1ccc(C(=O)Nc2ccc(CN3CCOCC3)cc2)cc1Cl |  | -7.26
28 | Cc1ccc(OCC(=O)N2CCN(C(=O)c3cccnc3)CC2)cc1 |  | -10.2
29 | Cn1c(-c2ccc(C(=O)c3ccccc3)s2)nc2ccccc21 |  | -29.8
30 | CN(C)c1ccc(/C=C/C=C/c2ccnc3ccccc23)cc1 | 2 µM (active) | 
31 | CC(C)OCCCNC(=O)c1cc(Sc2ccc(F)cc2)nc2ccccc12 |  | -86.9
32 | CC(=O)NCC(=O)NC1CCCc2c1cnn2-c1ccccc1F (stereo not drawn) |  | -0.918
33 | O=C(CSc1nc2c(c(=O)[nH]1)CN(Cc1ccc3c(c1)OCO3)CC2)Nc1cc(F)ccc1F |  | -18.4
34 | Fc1ccc(Nc2nc(SCc3ccccc3Cl)nc3ccccc23)cc1 | 16.4 µM (active) | 
35 | O=S(=O)(c1ccc(F)cc1)N1CCN(C(=S)NCc2ccco2)CC1 |  | -26.6
36 | COc1cc(NC(=O)c2cc(-c3ccc(F)cc3OC(C)C)n[nH]2)cc(OC)c1OC | 11.6 µM (active) | 
37 | CC1(C)Oc2ccc3ccc(=O)oc3c2/C(=C/NCCO)C1=O |  | -13.1
38 | CCC1([N+](=O)[O-])COC(c2ccc(C)cc2)OC1 (stereo not drawn) |  | -3.79
39 | Cc1coc2c1c(C)cc1oc(=O)c(CC(=O)NCC(=O)N[C@H](C(=O)O)C(C)C)c(C)c12 |  | 23.9
40 | Cn1c(=O)c2cn(-c3cccc4ccccc34)cc2n(C)c1=O | 25.9 µM (active) | 
41 | O=c1ccc2cc(S(=O)(=O)Nc3ccccc3F)ccc2o1 |  | -31.6
42 | Cc1ccc2nc(/C(C#N)=C\c3ccc(OC(=O)c4cccs4)cc3)[nH]c2c1 | 6.51 µM (active) | 
43 | Nn1c(SCC(=O)NC2CCCC2)nnc1-c1ccccc1F |  | -8.8
44 | O=C(COC(=O)CCOc1ccccc1)Nc1cc(S(=O)(=O)N2CCCCC2)ccc1Cl |  | -8.88
45 | Cc1cc(C)cc(Oc2nc3c(C)cccn3c(=O)c2/C=C(\C#N)C(=O)NC2CCS(=O)(=O)C2)c1 (stereo not drawn) | 13 µM (active) | 
46 | COCCn1c(SCC(=O)Nc2nc(C)cs2)nnc1C(C)C |  | -9.21
47 | Cc1nn(C)cc1S(=O)(=O)N1CCN(c2ccc(F)cc2)CC1 |  | 8.4
48 | COC(=O)c1ccc([C@@H](O)[C@H](C)C(=O)CC(=O)OC(C)(C)C)cc1 |  | -16.3
49 | COc1ccccc1CCNC(=O)c1cccn1-c1nnc(N2CCCCC2)s1 | 1.64 µM (active) | 
50 | COc1ccc(Cn2ccnc2SCC(=O)Nc2ccc3c(c2)OCO3)cc1 | inactive | 
51 | COCCCN1C(=O)C(CC(=O)NCc2cccs2)CC(C(=O)N2CCOCC2)=C1C (stereo not drawn) |  | 3.62
52 | Cc1cc(C(=O)CCl)c(C)n1CC1COc2ccccc2O1 (stereo not drawn) | 2.59 µM (active) | 

Row | SMILES | Potency | activity change, negative = growth inhibition [%]
53 | C/C(Cc1ccccc1)=N\NC(=O)CNC(=O)c1ccc2c(c1)OCCO2 |  | -18
54 | COC(=O)c1cccc(N(CC(=O)NCC2CCCO2)C(=O)CCC(=O)Nc2cc(C)on2)c1 (stereo not drawn) |  | -22.2
55 | COc1ccc(NC(=O)Nc2ccc3nc(C)c(C)nc3c2)cc1 |  | -20.1
56 | CC(C)CNS(=O)(=O)c1ccc(OCC(=O)Nc2ccc3c(c2)OCO3)c(Cl)c1 |  | 2.5
57 | CC(=O)c1ccc(S(=O)(=O)NC2CC(=O)N(c3ccc4c(c3)OCCO4)C2)cc1 (stereo not drawn) |  | -14.5
58 | O=S(=O)(NC1CCCCC1)c1ccc(F)c2ccccc12 |  | -15.1
59 | CCCCC(O)C1=C[N+](=O)CC=C1 (stereo not drawn) |  | -15.5
60 | COc1ccccc1C(=O)Nc1ccnn1C1CCN(C(=O)C(C)(C)C)CC1 |  | -15.1
61 | O=C(NC1CCCC1)c1ccc(Br)s1 |  | -11.5
62 | CNc1nnc(-c2ccco2)s1 |  | -0.333
63 | CC1(C(=O)O)CCC(C(=O)Nc2ccc(Cl)c(Cl)c2)C1(C)C (stereo not drawn) |  | 9.89
64 | O=C(O)/C=C/C(=O)NNc1ccc([N+](=O)[O-])cc1 | 18.4 µM (active) | 
65 | COc1ccc(NC(=O)c2sc3nc[nH]c(=O)c3c2C)cc1 |  | -20.4
66 | Cc1cc2cc3n(c2nn1)N=C(Cl)CC3 | 11.6 µM (active) | 
67 | CCN(CC)C(=O)N1CCN(C(=O)c2ccc(C)cn2)CC1 |  | -5.87
68 | COc1ccc(NC(=O)c2cnc(NS(=O)(=O)c3ccccc3)nc2)cc1 |  | -14.2
69 | CCCc1nc(N)nc2c1C(=O)CC(C)(C)C2 |  | -9.4
70 | CC(C)(C)c1ccc(C(=O)C[n+]2cccc3cc(Cl)ccc32)cc1 | 4.47 µM (active) | 
71 | Cc1c(C(=O)c2cccc([N+](=O)[O-])c2)c2ccccn2c1CCC#N |  | -25.6
72 | CCOc1ccc(CCNC(=O)COC(=O)c2ccc(F)c(S(=O)(=O)N3CCOCC3)c2)cc1OCC |  | -6.84
73 | O=C(NCc1ccc(F)cc1)c1cc(C2CCCCN2C(=O)C2CCCCC2)on1 (stereo not drawn) | 23.1 µM (active) | 
74 | COc1ccc(-c2cc(C(F)(F)F)n3nc(C(=O)N4CCOCC4)c(Cl)c3n2)cc1 | 29.1 µM (active) | 
75 | CC(C)[C@@H](NC(=O)OC(C)(C)C)C(=O)NCC1CCC(C(=O)N[C@@H](Cc2ccccc2)C(=O)O)CC1 (stereo partly drawn) |  | -10.5
76 | CN(CC(=O)NCCc1ccccc1)S(=O)(=O)c1cnc[nH]1 |  | 18.4
77 | Oc1c(Cl)cc(Cl)c(Cl)c1Cc1c(O)c(Cl)cc(Cl)c1Cl | 4.22 µM (active) and 23.1 µM (active) and 2.59 µM (active) | 
78 | COc1ccc(OC)c(NC(=O)CCN2CCC(C)CC2)c1 |  | -7.7

Row | SMILES | Potency | activity change, negative = growth inhibition [%]
79 | COc1ccc(NS(=O)(=O)c2ccc(NC(=O)c3ccc(N(C)S(C)(=O)=O)cc3)cc2)cc1 | 8.2 µM (active) | 
80 | Cc1cc(NC(=O)CSCc2nc(-c3cccc(Cl)c3)oc2C)no1 |  | 3.73
81 | Cc1csc(NC(=S)Nc2cccc(Cl)c2)n1 | 4.61 µM (active) | 
82 | COc1ccc(N(Cc2cc3cc(OC)ccc3[nH]c2=O)S(C)(=O)=O)cc1 |  | -16.8
83 | COCCn1c(=O)[nH]c2cc(C(=O)NCc3cccnc3)ccc2c1=O |  | 0.434
84 | CC(C(=O)Nc1ccccc1-c1ccccc1)N1CCOCC1 (stereo not drawn) |  | -21.9
85 | Cc1ccc(C(=O)OCc2nc(N)nc(Nc3ccccc3C)n2)cc1 |  | -23.7
86 | O=C(Nc1ccc(Cl)cc1)c1csc([C@@H]2O[C@H](CO)[C@H](O)[C@H](O)[C@H]2O)n1 |  | -0.432
87 | O=C(Nc1ccn(Cc2ccccc2)n1)c1n[nH]c([N+](=O)[O-])c1Cl |  | -23.2
88 | O=C(O)c1ccc(OCC2CCCO2)cc1 (stereo not drawn) |  | 7.34
89 | COC(=O)COc1ccc2c(=O)c(Oc3ccccc3Br)coc2c1 |  | -6.82
90 | CC(C)Cc1nnc(NC(=O)CCNC(=O)c2ccccc2Cl)s1 |  | 0.833
91 | COc1ccc(/C=C2/CCCc3ccccc3C2=O)cc1 | 5.8 µM (active) | 
92 | Cc1ccc(CN2CCN(c3ncccn3)CC2)c(C)c1 |  | -19.4
93 | CCOc1ccc(S(=O)(=O)NCCCn2ccnc2)cc1NC(C)=O |  | -20.8
94 | CCn1cc(NC(=O)Nc2ccc(OC)c(OC)c2)c(C(N)=O)n1 |  | -6.75
95 | O=C(c1cccc(Cl)c1)N1CCN(CCc2ccncc2)CC1 |  | -11.9
96 | N/C(=N\OC(=O)CC1CCCCC1)c1ccccc1 |  | -3.88
97 | Cc1ccc2sc(NNC(=O)c3ccc4c(c3)OCCO4)nc2c1C |  | -29
98 | CC(=O)Nc1nc(C)c(-c2csc(Nc3ccc(S(N)(=O)=O)cc3)n2)s1 |  | -28.2
99 | CCn1cc(-c2cc(C(=O)O)on2)c(C)n1 |  | 4.25
100 | CN(C)N1C(N)=C(C#N)C(c2ccc(Br)cc2)C2=C1CCCC2=O (stereo not drawn) |  | 7.64
101 | O=C(Nc1ccc(F)cc1)c1cccnc1N1CCOCC1 |  | 2.7
102 | CCOC(=O)C1CCN(c2ccc(C(=O)O)cc2[N+](=O)[O-])CC1 |  | 3.97
103 | N#Cc1ccc(CN2CCN(CC(=O)Nc3ccccc3C(=O)NC3CC3)CC2)cc1 |  | 0.152
